Experimental data reported in PubChem BioAssay (EPA / NIEHS).
Where a structure was tested more than once in an assay, its records may differ in their call. Active and inactive are the calls of the source. Rule for the calls: active = hit-call score of the fitted dose curve at least 0.9, where 1 is the maximum; inactive = score below 0.9.

Key:
[1] = APR_HepG2_CellCycleArrest_1hr: Apredica 1-hour HepG2 Assay for Cell Cycle Arrest (AID 2282666); details: high-content imaging, actives raise or lower the signal
How it was run: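 HepG2 cells exposed for 1 h to 0.39–200 uM compound (0.5% DMSO). Fixed, Hoechst-stained nuclei imaged by ArrayScan; DNA content quantified by Cell Cycle analysis; bidirectional fit against DMSO.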

[2] = APR_HepG2_MicrotubuleCSK_1hr: Apredica 1-hour HepG2 Assay for Microtubule CSK Stabilty (AID 2282669); details: HepG2 microtubule cytoskeleton imaging, actives raise or lower the signal
How it was run: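 HepG2 cells exposed 1 h to 0.39–200 uM compound (0.5% DMSO, duplicates), then formaldehyde-fixed, permeabilized and immunostained for alpha-tubulin with Hoechst nuclei. Imaged by ArrayScan high-content analysis; bidirectional fit versus DMSO.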

[3] = APR_HepG2_p53Act_1hr: Apredica 1-hour HepG2 Assay for p53 Activation (AID 2282671); details: high-content imaging, actives raise or lower the signal
How it was run: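 HepG2 cells treated 1 h with compound at 0.39–200 uM (10 concentrations, duplicate) in 0.5% DMSO. Formaldehyde-fixed, permeabilised cells immunostained for p53 with Hoechst 33342; high-content imaging, bidirectional fit versus DMSO.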

[4] = APR_HepG2_MitoticArrest_1hr: Apredica 1-hour HepG2 Assay for Mitotic Arrest (AID 2282672); details: high-content imaging, actives raise or lower the signal
How it was run: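 HepG2 cells exposed 1 hr to compounds at 0.39–200 uM (0.5% v/v DMSO final), then fixed in 3.7% formaldehyde and immunostained for phospho-histone H3 with Hoechst 33342. Mitotic arrest scored by automated fluorescence imaging, fitted bidirectionally versus DMSO.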

[5] = APR_HepG2_P-H2AX_1hr: Apredica 1-hour HepG2 Assay for H2AX Phosphorylation (AID 2282673); details: high-content imaging, actives raise or lower the signal
How it was run: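 HepG2 dosed 1 hr at 0.39-200 uM (0.5% DMSO final), duplicate. Fixed in 3.7% formaldehyde, Triton permeabilized, immunostained for phospho-histone H2A.x (1:200) with Hoechst 33342; ArrayScan 20x imaging, bidirectional fit vs DMSO.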

[6] = APR_HepG2_MitoMembPot_1hr: Apredica 1-hour HepG2 Assay for Mitochondrial Membrane Potential (AID 2282675); details: imaging, actives raise or lower the signal
How it was run: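 HepG2 cells dosed 1 hour with 0.39–200 uM compound in duplicate, 0.5% DMSO final. MitoTracker Red CMXRos (250 nM, 30 min) loaded before formaldehyde fixation; fluorescence quantified by high-content imaging, bidirectional fitting versus DMSO.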

[7] = APR_HepG2_CellCycleArrest_24hr: Apredica 24-hour HepG2 Assay for Cell Cycle Arrest (AID 2282905); details: imaging, actives raise or lower the signal;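 note: cell cycle arrest scored as ratio of 2N to 4N nuclear DNA content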
How it was run: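 HepG2 cells were exposed to compounds at 0.39–200 uM (ten concentrations, duplicate) in 0.5% v/v DMSO for 24 hr. After formaldehyde fixation and Triton permeabilization, Hoechst 33342-stained nuclei were imaged at 20x; DNA content was quantified, with bidirectional fitting against DMSO.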

[8] = APR_HepG2_StressKinase_1hr: Apredica 1-hour HepG2 Assay for Stress Kinase (AID 2282906); details: HepG2 stress kinase (phospho-c-Jun) imaging, actives raise or lower the signal
How it was run: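 HepG2 cells dosed 0.39-200 uM (0.5% DMSO) for 1 h, then formaldehyde-fixed. Stress kinase read by phospho-c-Jun immunofluorescence using high-content imaging; bidirectional fit vs DMSO.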

[9] = APR_HepG2_NuclearSize_24hr: Apredica 24-hour HepG2 Assay for Nuclear Size (AID 2282907); details: high-content imaging, actives raise or lower the signal
How it was run: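 HepG2 human liver cells were exposed for 24 hr to compounds at 0.39–200 uM (ten concentrations, duplicate) in 0.5% v/v DMSO. They were then formaldehyde-fixed, Triton-permeabilized and Hoechst 33342-stained, and nuclear diameter was imaged at 20x. Bidirectional fits were made against DMSO.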

[10] = APR_HepG2_CellLoss_24hr: Apredica 24-hour HepG2 Assay for Cell Loss (AID 2282908); details: high-content imaging;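 for AC50: fit in both directions so a hit may be cell loss or gain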
How it was run: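 Compounds were tested at 0.39–200 uM in duplicate with 0.5% v/v DMSO final. Cells were then fixed in 3.7% formaldehyde, Hoechst 33342 nuclei were imaged at 20x by HCS, and cell number was fitted bidirectionally against DMSO.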

[11] = APR_HepG2_MicrotubuleCSK_24hr: Apredica 24-hour HepG2 Assay for Microtubule CSK Stabilty (AID 2282909); details: HepG2 microtubule cytoskeleton imaging, actives raise or lower the signal
How it was run: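 HepG2 cells exposed 24 h to compounds at 0.39–200 uM (duplicate, 0.5% v/v DMSO final), then fixed, permeabilized and immunostained for alpha-tubulin with Hoechst 33342. Cytoskeleton imaged at 20x; bidirectional fit versus DMSO baseline.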

[12] = APR_HepG2_MitoticArrest_24hr: Apredica 24-hour HepG2 Assay for Mitotic Arrest (AID 2282910); details: high-content imaging, actives raise or lower the signal
How it was run: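 HepG2 cells, 24 h exposure at 0.39-200 uM (10 concentrations, duplicate, 0.5% DMSO). Fixed, stained for phospho-histone H3 with Hoechst; imaged by high-content microscopy, bidirectional fit versus DMSO.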

[13] = APR_HepG2_MitoMembPot_24hr: Apredica 24-hour HepG2 Assay for Mitochondrial Membrane Potential (AID 2282911); details: imaging, actives raise or lower the signal
How it was run: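 Mitochondrial membrane potential imaged via MitoTracker Red CMXRos (250 nM, 30 min pre-fixation) in fixed HepG2 cells with Hoechst nuclear identification. Ten concentrations 0.39–200 uM, 24 h treatment, 0.5% DMSO; CCCP as positive control.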

[14] = APR_HepG2_MitoMass_24hr: Apredica 24-hour HepG2 Assay for Mitochondrial Mass (AID 2282912); details: high-content imaging, actives raise or lower the signal
How it was run: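 Human HepG2 liver cells were exposed for 24 hr to compounds at 0.39–200 uM (duplicates, 0.5% v/v DMSO final). They were stained live with 250 nM MitoTracker Red CMXRos for 30 min, fixed in 3.7% formaldehyde, and imaged by HCS fluorescence; signals were fitted bidirectionally against DMSO.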

[15] = APR_HepG2_p53Act_24hr: Apredica 24-hour HepG2 Assay for p53 Activation (AID 2282913); details: high-content imaging, actives raise or lower the signal;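 note: p53 protein immunofluorescence averaged per cell in HepG2 with Hoechst nuclei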
How it was run: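 Fluorescence imaging of formaldehyde-fixed HepG2 cells labelled for p53 and with Hoechst, 24 h after dosing (0.39–200 uM, duplicate wells, 0.5% v/v DMSO). Signal fitted in both directions relative to DMSO.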

[16] = APR_HepG2_CellCycleArrest_72hr: Apredica 72-hour HepG2 Assay for Cell Cycle Arrest (AID 2282914); details: high-content imaging, actives raise or lower the signal
How it was run: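 Read-out: nuclear DNA content from Hoechst 33342 high-content imaging (20x, six fields/well) after 3.7% formaldehyde fixation, fitted bidirectionally against DMSO. Treatment was 72 h in HepG2, ten concentrations 0.39–200 uM, duplicate, 0.5% DMSO.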

[17] = APR_HepG2_CellLoss_72hr: Apredica 72-hour HepG2 Assay for Cell Loss (AID 2282915); details: high-content imaging
How it was run: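 HepG2 cells exposed 72 h to compound at 0.39–200 uM (10 concentrations, duplicate) in 0.5% DMSO. Fixed with 3.7% formaldehyde and Hoechst 33342-stained. Imaged at 20x; nuclear count gives cell number, fitted bidirectionally versus DMSO.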

[18] = APR_HepG2_MitoMass_1hr: Apredica 1-hour HepG2 Assay for Mitochondrial Mass (AID 2282674); details: high-content imaging, actives raise or lower the signal
How it was run: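 HepG2 cells dosed 1 hr with 0.39-200 uM compound (0.5% DMSO), duplicate wells. Mitochondria stained with 250 nM MitoTracker Red CMXRos for 30 min before formaldehyde fixation, imaged at 20x by ArrayScan; bidirectional fit versus DMSO.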

[19] = APR_HepG2_NuclearSize_1hr: Apredica 1-hour HepG2 Assay for Nuclear Size (AID 2282670); details: high-content imaging, actives raise or lower the signal
How it was run: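 HepG2 cells dosed 1 hr with 0.39–200 uM compound (0.5% DMSO), formaldehyde-fixed, Hoechst 33342-stained and imaged at 20x; nuclear diameter from nuclear stain, fitted bidirectionally against DMSO.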

Measured: AC50

ClC1C(Cl)C(Cl)C(Cl)C(Cl)C1Cl (stereo not drawn)
active: [16] 141 µM | [17] 57.2 µM
inactive: [1] | [2] | [3] | [4] | [5] | [6] | [7] | [8] | [9] | [10] | [11] | [12] | [13] | [14] | [15] | [16] | [17]

O=[N+]([O-])c1c(Cl)c(Cl)c(Cl)c(Cl)c1Cl
active: [16] 81.9 µM
not listed: [1] | [19]
inactive: all other assays above

CC1(C)C(C=C(Cl)Cl)C1C(=O)OC(C#N)c1ccc(F)c(Oc2ccccc2)c1 (stereo not drawn)
not listed: [1] | [18] | [19]
inactive: all other assays above

CCOc1nc(NC)nc(NC(=O)NS(=O)(=O)c2ccccc2C(=O)OC)n1
not listed: [1] | [18]
inactive: all other assays above

CCCN(CCOc1c(Cl)cc(Cl)cc1Cl)C(=O)n1ccnc1
active: [7] 101 µM | [10] 103 µM | [17] 30.8 µM
not listed: [1] | [18] | [19]
inactive: all other assays above

COP(=S)(OC)Oc1ccc([N+](=O)[O-])cc1
not listed: [1] | [18] | [19]
inactive: all other assays above

[2H]C1([2H])[n+]2ccccc2-c2cccc[n+]2C1([2H])[2H]
active: [16] 75.1 µM | [17] 35.1 µM
not listed: [1] | [18] | [19]
inactive: all other assays above

CCCN(CCC)c1c([N+](=O)[O-])cc(C(F)(F)F)cc1[N+](=O)[O-]
active: [13] 118 µM | [17] 109 µM
not listed: [1] | [3] | [15] | [18] | [19]
inactive: all other assays above

CNC(=O)Oc1cccc(N=CN(C)C)c1
active: [10] 78.6 µM | [16] 64.1 µM | [17] 96.5 µM
not listed: [1] | [18] | [19]
inactive: all other assays above

O=C(Nc1ccccc1)Nc1cnns1
active: [6] 76.2 µM | [11] 68.9 µM | [17] 90.8 µM
not listed: [1] | [18]
inactive: all other assays above

COc1nn(CSP(=S)(OC)OC)c(=O)s1
not listed: [1] | [18]
inactive: all other assays above

COP(=O)(OC)OC=C(Cl)Cl
active: [7] 99.1 µM | [10] 58.9 µM | [17] 78 µM
not listed: [1] | [3] | [15]
inactive: all other assays above

COC(=O)c1ccccc1CS(=O)(=O)NC(=O)Nc1nc(OC)cc(OC)n1
not listed: [1] | [19]
inactive: all other assays above

N#CN
not listed: [1] | [3] | [15] | [18] | [19]
inactive: all other assays above
